Measurements published in PubChem BioAssay (NCATS).
Results filed as inconclusive are left out. Activity calls are given as the source filed them. The call rests on the fitted dose curve; in most records, active means well fitted curve in either direction with a large enough effect (not every such curve was filed as active); inconclusive means small, poorly fitted or top-dose-only effect, or another doubt; inactive means flat fitted curve, though single readings scatter.

Test: NFAT Signaling Pathway (AID 444)
Conditions: Jurkat NFAT-bla M1, carbachol, beta-lactamase ratio, 5 h; at 7.69 µM (top of the series) unless noted
Text: NCGC Assay Overview: The nuclear factor of activated T cells (NFAT) family of transcription factors has been found primarily in most immune system cells and some other non-immune cells. NFAT plays the immunomodulatory role, primarily in T-cell activation and differentiation. NFAT target genes are also involved in the regulation of apoptosis and differentiation in non-immune cell types. The NFAT sequence was engineered to the upstream of the ?-lactamase reporter gene and transfected into Jurkat cells with co-transfection of muscarinic receptor1 [provided by Invitrogen Corp]. When an extracellular stimulus, such as carbachol, binds to the GPCR M1 receptor, it stimulates a signaling cascade that activates NFAT response element and ?-lactamase expression by phosphorylating the NFAT binding protein. This cell based ?-lactamase reporter gene assay can accurately monitor any changes occurring along the NFAT pathway, and can be used for screening small molecule inhibitor or activator upon activation by carbachol EC50 concentration. A small molecular library were screened in a titration series resulting in AC50s (can be either IC50s or EC50s).
NCGC Assay Protocol Summary: The cells were prepared in RPMI 1640 medium containing 0.1% dialyzed FBS and 25 mM HEPES at 1.6 x 10^6cell/ml. The assay was performed in 1536-well plate format as follows: 5 ul of cell preparation 23 nl of compounds 1ul of carbachol (final concentration 1 uM) Briefly centrifuge the plates and incubate at 37 °C for 5 hours 1 ul of CCF4 dye mixture Incubate the plates at RT for 1 hour Read the plate in EnVision plate reader (Ex= 405nm, and Em1=460nm and Em2=530nm). The %Activity was determined from the ratio of 460nm/530nm. Data normalization and AC50 calculations were accomplished using GeneData software.
On the % scale 0 is the no-effect control and ±100 the full control effect.

Activity change, negative = inhibition, inactive:
NCCNC(=O)c1ccc(Cl)cc1 9.25% [at 38 µM], CS(=O)(=O)Nc1cccc(-c2nccc(NCc3ccccc3)n2)c1 -4.2%, COCCn1c(=O)c(-c2cn(C)c3ccccc23)nc2cnc(N3CCOCC3)nc21 5.44%, CN(C)C(=O)c1ccc(-c2ccc3ncnc(N4CCC(C(=O)O)CC4)c3c2)cc1 7.54%, O=C(c1cnccn1)N1CCC[C@@]2(CCN(c3ncccn3)C2)C1 7.98%, Cc1noc(C)c1-c1cc(NCc2ccccc2)ncn1 -10.6%, O=C(c1cnccn1)N1CCC[C@@]2(CCN(c3ccccc3)C2)C1 -3.48%, CC(=O)N1CCC2(CC1)CN(C(c1ccccc1)c1ccccc1)C2 -5.45%, COCC(=O)N1CCC2(CC1)CN(C(=O)Nc1cccc(F)c1)C2 9.78%, COc1ccccc1CNc1ncncc1-c1cccc(C#N)c1 -5.86%, CCNc1ncc2nc(-c3cn(C)c4ccccc34)c(=O)n(Cc3cccc(OC)c3)c2n1 5.19%, COCCNc1cc(-c2c(C)noc2C)ncn1 3.73%, N#CCCn1c(=O)c(-c2cccs2)nc2cnc(OCc3ccccc3)nc21 6.28%, COc1ccc(NC(=O)N2CC3(CCN(C(=O)c4c(C)noc4C)CC3)C2)cc1 15.1%, COc1ncc2nc(-c3ccccc3)c(=O)n(C)c2n1 11.3%, COc1ccc(-n2c(=O)c(-c3cccc(C#N)c3)nc3cnc(N4CCNCC4)nc32)cc1 5.29%, CN1CCN(c2ncc3nc(CCc4ccccc4)c(=O)n(C4CC4)c3n2)CC1 15.1%, COCCNc1cc(-c2ccccc2CN(C)C)ncn1 -0.403%, Cc1noc(C)c1C(=O)N1CCC2(CCCN(c3ccccc3)C2)CC1 -9.55%, Cn1cc(-c2nc3cncnc3n(-c3ccccc3)c2=O)c2ccccc21 11.2%, COc1ccc(-n2c(=O)c(-c3cccs3)nc3cnc(N4CCOCC4)nc32)cc1 -15.7%, COc1ccc(-n2c(=O)c(-c3cn(C)c4ccccc34)nc3cnc(OC)nc32)cc1 -7.96%, COCCn1c(=O)c(-c2cccc(C#N)c2)nc2cnc(OC)nc21 4.96%, Cc1noc(C)c1C(=O)N1CCC[C@@]2(CCN(Cc3ccccc3)C2)C1 4.21%, Cc1ccccc1-c1cc(NCCN2CCOCC2)ncn1 -3.03%, Cc1ccccc1-c1cncnc1Nc1ccc(F)cc1 3.46%, COc1ccc(Oc2ncc3nc(-c4ccc(Cl)cc4)c(=O)n(C[C@H]4CCCO4)c3n2)cc1 -18.6%, CS(=O)(=O)N1CCC2(CCCN(C(=O)Nc3cccc(C#N)c3)C2)CC1 1.96%, COc1ccc(CNc2cc(-c3ccoc3)ncn2)c(OC)c1 0.143%, N#Cc1ccccc1-c1nc(NCCN2CCOCC2)c2ccccc2n1 -3.19%, COCCNc1ccnc(-c2ccccc2C(F)(F)F)n1 9.65%, O=c1c(-c2cccs2)nc2cnc(N3CCOCC3)nc2n1-c1ccccc1 2.23%, COCCn1c(=O)c(C)nc2cnc(Oc3ccccc3)nc21 -4.22%, CN(C)c1ncc2nc(-c3ccccc3)c(=O)n(-c3ccccc3)c2n1 23.9%, COc1ccc(-c2nc3cnc(N4CCOCC4)nc3n(C3CC3)c2=O)cc1 8.69%, COc1ccc(NC(=O)N2CCCC3(CCN(C(=O)c4cnccn4)CC3)C2)cc1 1.32%, CC(C)NC(=O)N1CC[C@@]2(CCCN(C(=O)c3cc(C(F)(F)F)cc(C(F)(F)F)c3)C2)C1 9.52%, CN(C)c1ccc(-c2cc(-n3ccnc3)ncn2)cc1 9.75%

Same assay, conditions: Jurkat NFAT-bla M1, carbachol, beta-lactamase ratio, 5 h; at 17.2 µM (top of the series)

Activity change, negative = inhibition, inactive:
NCCC(=O)NCCc1cnc[nH]1 -0.872%

Same assay, conditions: Jurkat NFAT-bla M1, carbachol, beta-lactamase ratio, 5 h; at 38 µM (top of the series)

Activity change, negative = inhibition, inactive:
NCCC(=O)NCCc1cnc[nH]1 2.63%
